Consider 56 compounds from PubChem BioAssay AID463082 (The Scripps Research Institute Molecular Screening Center, 2010).

Out of some 330,000 compounds screened, about 4,900 (1.5%) were called active. The entries come from a sample that favours actives as a whole. Unmarked numbers belong to inactive results.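 Rule for the calls: active = inhibition above the mean inhibition across the screen plus 3 SD (cut at about 25% in these data); inactive = the rest.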

What is called inhibition is the relative decrease from the control value, in per cent.

The target in this assay is Platelet-activating factor acetylhydrolase (Homo sapiens) (UniProt Q13093). Briefly: inhibition of plasma PAF acetylhydrolase – biochemical, fluorescence polarization, human, primary screen (AID 463082).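 Note: inhibitors block binding of the rhodamine activity-based probe so polarization drops; 0% = enzyme with DMSO and 100% = wells lacking pPAFAH.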 As to conditions: recombinant pPAFAH, FP-rhodamine probe fluorescence polarization; at 3.39 µM; active compounds read high. (In general: Polarisation of emitted light reports the rotation of a fluorescent probe.)
Chain of Platelet-activating factor acetylhydrolase (Homo sapiens) (Q13093 whole entry, looked up): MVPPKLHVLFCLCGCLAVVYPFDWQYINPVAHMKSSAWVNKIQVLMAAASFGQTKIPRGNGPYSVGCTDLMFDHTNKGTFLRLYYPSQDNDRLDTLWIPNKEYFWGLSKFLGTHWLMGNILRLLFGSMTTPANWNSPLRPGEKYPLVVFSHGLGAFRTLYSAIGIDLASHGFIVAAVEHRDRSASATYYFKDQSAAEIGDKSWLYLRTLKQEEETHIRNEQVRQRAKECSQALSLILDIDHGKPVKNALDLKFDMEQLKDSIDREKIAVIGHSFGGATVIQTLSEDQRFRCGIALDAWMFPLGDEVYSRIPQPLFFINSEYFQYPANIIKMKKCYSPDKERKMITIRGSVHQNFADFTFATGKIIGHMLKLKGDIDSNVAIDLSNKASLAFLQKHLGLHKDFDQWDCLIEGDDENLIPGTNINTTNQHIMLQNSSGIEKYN
Regarding `Cc1cccc(C)c1NC(=O)CNC(=O)Cc1ccc(Br)cc1`, the inhibition is 1.92%. As for `Cc1cc(/C=C2\SC(=Nc3ccc(N4CCOCC4)cc3)N(C)C2=O)c(C)n1-c1cccnc1`, the figure is 2.99%. Then `COC(=O)c1ccc(CNC(=O)c2ccc3oc(C(C)C)nc3c2)cc1`, with -0.67%; and `O=C(Nc1ccc(OC(F)(F)F)cc1)c1ccc2c(c1)no[n+]2[O-]`, with 25.4% (active). Then `Cc1ccc(-n2c(C)cc(/C=N\NC(=O)CC(=O)NC(C)C)c2C)cc1`, with 1.94%. For the compound `O=C1NN(c2ccccc2)C(=O)/C1=C/c1ccc(-c2cccc(C(=O)O)c2)o1`, the inhibition was 18.6%. As for `CCN(CC)C(=O)[C@H]1CC(CC(=O)NCc2ccco2)C(=O)N2CCc3c([nH]c4ccccc34)[C@]12C` (stereo partly specified), the figure is -0.35%; as for `O=C(NC1CCCC1)c1cc(-c2ccccc2)on1`, 8.25%; as for `N#CC1=C(N)C(C#N)(C#N)[C@H](c2ccsc2)[C@H]2COCC=C12`, 3.03%. With `CC(=O)Oc1cccc(N2C(=O)CC(Nc3ccc(N4CCOCC4)cc3)C2=O)c1` (stereo unspecified), the inhibition was 25.3% (active).

On to `CCN(CC(=O)Nc1ccc(OC)cc1)C(=O)c1ccc(=O)n(Cc2ccccc2)n1`, for which the inhibition was -1.18%. On to `CCCCOc1ccc(N(CC(=O)NC(C)C)C(=O)CCC(=O)Nc2ccccn2)cc1`, for which the inhibition is 28.3% (active).

As to `CN(C)c1nccc(NCc2ccccc2)c1C#N`, the inhibition is 5.61%. As for `COc1ccccc1OCc1nnc(SCC(N)=O)n1-c1ccccc1`, the figure is -7.86%; as for `CC1c2nc3ccccc3n2C(CC(=O)NCCCN2CCOCC2)C(=O)N1Cc1ccccc1` (stereo unspecified), 3.44%.

Take `Cc1ccccc1C(=O)NC(=S)Nc1ccc(N2CCN(C(=O)c3ccccc3)CC2)cc1`: the inhibition was 8.73%.

In the case of `Cn1nccc1NC(=O)Nc1ccc(OC(F)(F)F)cc1`, the inhibition is -4.08%. As for `O=[N+]([O-])c1ncc(Br)cc1Nc1ccccc1`, the figure is 0.58%; as for `O=C(/C=C/c1cccs1)c1cc(Cl)ccc1OC(=O)N1CCOCC1`, 42.8% (active); as for `Cc1ccc(-c2ccnc3[nH]n(-c4ccccc4)c(=O)c23)cc1`, 2.79%. As for `Cn1ncc(N2CCN(S(=O)(=O)c3ccc(Br)cc3)CC2)c(Cl)c1=O`, the figure is -5.38%. As for `Cc1cc(SCc2c(F)cccc2Cl)nc(=O)[nH]1`, the figure is 1.8%; as for `Cc1nnc(SCC(=O)N(C(C)C)C(C)C)nc1C`, 0.01%; as for `O=C(CN1C(=O)/C(=C\c2ccccc2F)SC1=S)Nc1nc2ccccc2s1`, 7.09%.

Consider `CCN(CCCNC(=O)C1CCN(S(=O)(=O)c2cnc[nH]2)CC1)c1ccccc1`, for which the inhibition was -2.66%. Then `O=C(O)c1ccc(N/N=C/c2ccc3ncccc3c2)cc1`, with 4.87%.

Consider `Cc1noc(C)c1NC(=O)Nc1ccc2c(c1)C(=O)N([C@H](C)CO)C[C@H](C)[C@@H](CN(C)C(=O)Nc1ccc(C(F)(F)F)cc1)O2`, for which the inhibition is -10.3%. Then `Cc1cccc(-c2nc(Nc3ccc(O)cc3)c3ccccc3n2)c1`, with 26.7% (active); and `Cc1cccc(Cn2cnc3c(N)c(C)c(C)cc32)c1`, with 9.5%. As for `CCOc1ccc(N2CC(C(=O)NCCN3C(=O)S/C(=C\c4cccnc4)C3=O)CC2=O)cc1` (stereo unspecified), the figure is 8.89%; as for `O=C(CCCN1C(=O)/C(=C/c2cccs2)SC1=S)Nc1ccc(O)cc1`, 1.25%; as for `Cc1cc2nc3c(=O)n(Cc4ccccc4)c(=O)[nH]c3nc2cc1N`, 59.1% (active). Then `CNC(=S)NNC(=O)c1oc2nc(-c3ccccc3)cc(-c3ccco3)c2c1N`, with 11%; and `CC(C)C(C)(C#N)NC(=O)CSc1nncn1-c1ccccc1` (stereo unspecified), with 3.15%. Consider `Cc1ccc(N=C2NC(=O)/C(=C/C=C/c3ccco3)S2)cc1C`, for which the inhibition was 57.3% (active). Then `CCc1ccc(CN2C(=O)c3ccccc3C2C(=O)NCC2CCCO2)cc1` (stereo unspecified), with 7.1%. Regarding `O=C(COc1cccc2ccccc12)Nc1cc(S(=O)(=O)N2CCOCC2)ccc1N1CCOCC1`, the inhibition was 9.7%. Then `COc1cccc(CNC(C)C(=O)Nc2ccc(S(=O)(=O)N3CCCC3)cc2)c1` (stereo unspecified), with -5.3%. On to `CC(=O)Nc1ccc(S(=O)(=O)Nc2ccc(-c3ccc4nnc(C)n4n3)cc2)cc1`, for which the inhibition was 3.56%. As for `O=C(NC(=S)Nc1ccc(Cl)c(C(=O)O)c1)c1cncc(Br)c1`, the figure is 0.25%; as for `CSc1ccc(/C=C/C(=O)NC23CC4CC(CC(C4)C2)C3)cc1`, -0.12%; as for `O=S(=O)(N/N=C\c1cccn1-c1ccccc1)c1ccc2ccccc2c1`, 25% (active). For the compound `COc1ccc(/C=N/NC(=O)c2ccc3c(c2)OCCO3)c(OC)c1`, the inhibition is 11.5%. For `O=C(COC(=O)c1ccc(F)cc1)Nc1ccc2c(c1)OCO2`, the inhibition was 9.5%. As for `O=C(Nc1ccc(C(F)(F)F)cc1)c1cccc(-n2cnnn2)c1`, the figure is -6.56%; as for `Cn1c(NC(=O)c2ccco2)c(-c2ccccc2Cl)c(=O)c2ccccc21`, 1.1%; as for `CCOC(=O)c1c(-c2ccccc2)oc2ccc(OCC(=O)NN)cc12`, 3.22%. Then `COc1ccccc1N1CC(O)=C(c2nc3ccccc3s2)C1=N`, with 32.9% (active); and `COCCNC(=O)/C(C#N)=C/c1cccc(OCc2ccccc2)c1`, with 2.65%.

For `CCc1cccc2c(=O)c(C(=O)NCCCOC)c[nH]c12`, the inhibition is 3.69%.

Consider `CCOC(=O)c1c(C)oc2cc(Sc3ccccc3)c(O)c(O)c12`, for which the inhibition was 27.6% (active). `Cc1cc(=O)oc2c(C)c(OCC(=O)NCCc3ccc(S(N)(=O)=O)cc3)ccc12`: the inhibition is 1.13%. As for `CN(CC(=O)Nc1ccc(OC(F)(F)F)cc1)C(=O)C1CCC1`, the figure is 2.02%; as for `NC(=O)c1sc2nc3c(c(-c4ccccc4)c2c1N)CCC3`, 25.1% (active). As for `CN(CC(=O)Nc1c(Cl)cccc1Cl)C(=O)CC1OC(=O)c2ccccc21` (stereo unspecified), the figure is 1.34%; as for `CS(=O)(=O)N1CCCC(C(=O)Nc2ccccc2C(F)(F)F)C1` (stereo unspecified), -1.76%.
